Most compounds without a hit are left out; they make up all but 2.4% or so of the library.
D2 antagonist: HTS Assay for Allosteric Antagonists of the Human D2 Dopamine Receptor: Primary Screen for Antagonists. D(2) dopamine receptor (Homo sapiens), P14416. HEK293 TREx D2 cells, calcium flux, dopamine EC80. inhibition, % at 10 µM. 340,000 compounds, 2% hits; in the data active = inhibition above about 30%; inactive = below that, where a call was filed; also: 0% is about no effect
Target sequence (P14416 whole entry, looked up): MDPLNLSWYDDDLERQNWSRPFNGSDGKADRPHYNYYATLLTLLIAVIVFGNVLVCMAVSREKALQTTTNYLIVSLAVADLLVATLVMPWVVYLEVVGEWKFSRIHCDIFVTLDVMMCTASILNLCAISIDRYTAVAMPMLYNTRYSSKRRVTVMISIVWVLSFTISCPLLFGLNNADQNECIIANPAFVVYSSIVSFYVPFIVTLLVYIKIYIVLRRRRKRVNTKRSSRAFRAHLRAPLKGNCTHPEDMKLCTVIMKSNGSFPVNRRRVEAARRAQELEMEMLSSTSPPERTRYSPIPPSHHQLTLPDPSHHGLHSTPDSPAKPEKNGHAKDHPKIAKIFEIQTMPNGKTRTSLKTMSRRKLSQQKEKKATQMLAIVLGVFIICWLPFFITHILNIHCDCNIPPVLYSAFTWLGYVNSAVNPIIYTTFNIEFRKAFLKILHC
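Measurement of antagonist activity uses fluorescent calcium dye in inducible HEK293 T-REx D2 cells: 10 s baseline, compound addition with 180 s read, EC80 dopamine addition with a further 180 s read.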
D2 PAM-1: Beta-Arrestin HTS for Positive Allosteric Modulators of the Human D2 Dopamine Receptor: Potentiators | potentiation, % (test concentration not listed) | D(2) dopamine receptor (Homo sapiens), P14416 | 360,000 compounds, 0.23% hits | AID 624464, 2012 | DiscoveRx D2 beta-arrestin cells, luminescence, 90 min; 100% = 57 uM dopamine signal; in the data active = potentiation above about 50%; inconclusive = mostly about 30% to 49%
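D2 cells co-treated with compound plus 50 nM dopamine (EC20) for 90 min at 37 deg C to detect potentiation. Beta-arrestin recruitment was read as enzyme-fragment luminescence after 1 h at ambient temperature. Full response was set by 57 uM dopamine.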
D2 ag-1: HTS Assay for Allosteric Agonists of the Human D2 Dopamine Receptor: Primary Screen for Agonists | HEK293 T-REx D2 cells, calcium flux agonist mode | activation, % at 2 µM | 340,000 compounds, 0.53% hits | AID 485358, 2010;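 active = activation over 3 SD above normal in the single-dose calcium agonist read, cut at about 30% in these data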; also: 0% is about no effect
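Agonism scored from kinetic calcium signal (1 read/sec, 180 s) following compound pin transfer, after a 10 s baseline. Cells: HEK293 Trex line expressing inducible D2 receptor coupled to calcium, dye-loaded after overnight culture at 30 C.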
D2 PAM-2: HTS Assay for Positive Allosteric Modulators of the Human D2 Dopamine Receptor: Primary Screen for Potentiators; AID 485347, 2010; HEK293 T-REx D2, calcium flux, EC20 dopamine potentiation; D(2) dopamine receptor (Homo sapiens), P14416; 340,000 compounds, 0.34% hits; potentiation, % at 10 µM;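 active = potentiation over 3 SD above the plate norm, cut at about 30% in these data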; also: 0% is about no effect
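Calcium flux readout, no-wash dye, 1 read/s. Inducible HEK293 Trex D2 line, overnight 30 C. Compound alone 180 s (agonist flags), then EC20 dopamine, another 180 s to score potentiation.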
D2 ag-2: Beta-Arrestin HTS for Positive Allosteric Modulators of the Human D2 Dopamine Receptor: Agonists; DiscoveRx PathHunter D2 beta-arrestin, luminescence, 90 min; 100% = 57 uM dopamine signal; D(2) dopamine receptor (Homo sapiens), P14416; AID 624465, 2012; activation, % (no concentration beside the values); 360,000 compounds, 0.084% hits; in the data active = activation above about 40%; inconclusive = between about 15% and that limit
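Agonist mode: compounds alone added to overnight-plated D2 PathHunter cells for 90 min at 37 C, with 57 uM final dopamine (EC100) defining full response. Beta-arrestin recruitment detected by chemiluminescent reagent, read after 1 h at ambient temperature.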
Starred values were filed as active, the others as inactive; ? = inconclusive; · = not tested or not shown.

SMILES	D2 antagonist	D2 PAM-1	D2 ag-1	D2 PAM-2	D2 ag-2
CCCS(=O)(=O)c1nc(S(=O)(=O)c2ccc(C)cc2)c(NCCCOC(C)C)s1	·	·	-1	12	·
CCOC(=O)/C(C(=Nc1ccccc1)Nc1ccccc1)=C(\C)O	-8	-12	-1	7	-2
CCCCN(C)C(=O)c1ccc2c(c1)N(Cc1cccc(F)c1)C(=O)c1ccccc1S2	·	·	0	1	·
CCCOc1cc(N)ccc1C(=O)OCCN(CC)CC	-6	-21	0	4	-5
COc1cc(S(=O)(=O)NCCc2c(C)[nH]c3ccc(C)cc23)ccc1Br	·	·	0	2	·
NC(=O)c1ccc(C(=O)c2ccc([N+](=O)[O-])cc2)cc1	-1	62*	0	-9	5
O=C(CCCN1CCOC(c2ccccc2)C1)c1ccc(F)cc1 (stereo unspecified)	49*	-4	0	-27	-5
COc1cccc(C(=O)NC2CC3CCCC(C2)N3Cc2ccc(C)cc2)c1 (stereo unspecified)	77*	-82	-1	-18	-2
Cc1ccc(OCCN2CCN(c3nc(NCc4ccco4)c4ccccc4n3)CC2)cc1	38*	-35	0	-26	2
O=C(O)c1ccnc(Cl)c1	32*	-8	-2	2	1
COc1ccc2c(C)cc(SCc3c(C)noc3C)nc2c1	31*	-1	1	-5	1
COCC(=O)N1CCN(c2cccc(C(F)(F)F)c2)CC1	44*	-22	0	-23	-19
COc1ccc([N+](=O)[O-])cc1NC(=O)C(C)N1CCCC1 (stereo unspecified)	31*	-24	0	-11	-6
Cc1cc(C)c(Cn2c3ccccc3c3cnn(CC(=O)NCCc4ccccc4)c(=O)c32)c(C)c1	·	·	-1	-4	·
CC1CCc2nc(NC(=O)CN3CCN(c4ccccc4)CC3)sc2C1 (stereo unspecified)	-6	-5	1	9	-3
COc1ccccc1N1CCN(C2CCN(C(=O)COc3ccccc3)CC2)CC1	90*	-32	27	-22	1
COCC(=O)Nc1ccc(OC)c(Cl)c1	37*	-7	0	2	-3
CNC(=O)CN1C(=O)COc2ccc(S(=O)(=O)N3CCC(C)CC3)cc21	·	·	0	-3	·
Cc1ccc(N2C(=O)C(Cl)=C(Nc3c(C)n(C)n(-c4ccccc4)c3=O)C2=O)cc1	32*	-2	0	1	-2
CC1CCN(C(=O)Cn2cnc3c2c(=O)n(C)c(=O)n3C)c2ccccc2S1 (stereo unspecified)	45*	-4	1	1	-6
CC(=O)N1CCc2[nH]c3ccc(C)cc3c2C1	7	-7	1	4	-2
C/C(CC(=O)N1CCN(C=O)CC1)=N\NC(=O)c1ccc([N+](=O)[O-])cc1	3	-2	0	3	6
O=C(NCc1ccc(Cl)cc1)C1CCN(c2cnccn2)CC1	4	-2	-1	-18	-3
CCn1c(=O)cc(OCC(=O)NCCCN2CC(C)CC(C)C2)c2ccccc21 (stereo unspecified)	58*	-26	0	-18	-2
COc1cccc(NC(=O)c2c(N3CCCC3=O)c3cc(C)ccc3n2C)c1	·	·	-1	-2	·
COC(=O)c1ccc2c(=O)n(CCCCCC(=O)N3CCN(c4cc(Cl)ccc4C)CC3)c(=O)[nH]c2c1	·	·	0	14	·
